# Rab9 promoter act: activates the Rab9 promoter; Potency, µM (top dose mostly 9.22 µM), without a hit: at the top dose activation, negative = inhibition, actives largely listed as activators; Huh7 Rab9 promoter-luciferase reporter, luminescence, 24 h; 320,000 compounds, 2.8% hits; note: % of control where 0% means no effect; nearly all actives have a fitted effect of over 60% in size
#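 Rab9 promoter-driven luciferase in stably transfected Huh7 cells; 1500 cells/well rested 2 h, exposed to compound in DMSO for 24 h at 37 °C, 5% CO2. Luminescence read 10 min after adding luciferase reagent at ambient temperature.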
# ELG1 genotox: induces genotoxicity in HEK293T cells with luciferase-tagged ELG1; HEK293T ELG1-luciferase reporter, luminescence, 16 h; Potency, µM (top dose mostly 46 µM), for the others: at the top dose activity change, positive = activation, actives largely listed as activators; 330,000 compounds, 1.3% hits; note: % of control where 0% means no effect; nearly all actives have a fitted effect of over 60% in size
#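 Reporter readout depends on ELG1 protein level, which increases with genetic stress. After 16 hr compound exposure at 37 °C, luciferase activity was quantified using ONE-Glo.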
# NPC1 promoter act: activators of NPC1 promoter. Huh7 NPC1 promoter luciferase reporter, 24 h. Potency, µM (highest dose often 9.22 µM), for inactives: at the highest dose activation, usual class: activators. 320,000 compounds, 2.4% hits; note: % of control where 0% means no effect; nearly all actives have a fitted effect of over 60% in size
#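 Compounds in DMSO were transferred onto Huh7 NPC1-luciferase reporter cells pre-incubated 2 h; after 24 h at 37 °C, Amplite reagent was dispensed and luminescence recorded 10 min later.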
# SMN2 splice up: SMN2 splice variant enhancement. HEK293 SMN2-luciferase splicing reporter, luminescence, 30-36 h. 210,000 compounds, 2.8% hits. Potency, µM (titrated, usually from 46.1 µM), inactives show at the highest dose activity change, positive = activation, actives largely listed as activators; note: % of control where 0% means no effect; nearly all actives have a fitted effect of over 55% in size
#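 HEK293 cells carry an SMN2 […]–luciferase reporter in which exon 7 inclusion puts luciferase in frame. Cells were plated 10-12 h before compound addition, then incubated 30-36 h at 37C. ONE-Glo luminescence was read; sodium butyrate at 4.5 mM final served as control.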
# FLuc modulator: inhibits or activates purified firefly luciferase, miR-21 counter-screen; P08659; purified FLuc, Km substrates, luminescence inhibition; Potency, µM (series often up to 57.5 µM), for the others: top-dose activity change, negative = inhibition, actives largely listed as inhibitors; 360,000 compounds, 6.9% hits; AID 588342;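 note: plate controls were vehicle for no effect and reference inhibitor for full effect; nearly all actives have a fitted effect of over 55% in size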
# Target sequence (P08659 whole entry, looked up): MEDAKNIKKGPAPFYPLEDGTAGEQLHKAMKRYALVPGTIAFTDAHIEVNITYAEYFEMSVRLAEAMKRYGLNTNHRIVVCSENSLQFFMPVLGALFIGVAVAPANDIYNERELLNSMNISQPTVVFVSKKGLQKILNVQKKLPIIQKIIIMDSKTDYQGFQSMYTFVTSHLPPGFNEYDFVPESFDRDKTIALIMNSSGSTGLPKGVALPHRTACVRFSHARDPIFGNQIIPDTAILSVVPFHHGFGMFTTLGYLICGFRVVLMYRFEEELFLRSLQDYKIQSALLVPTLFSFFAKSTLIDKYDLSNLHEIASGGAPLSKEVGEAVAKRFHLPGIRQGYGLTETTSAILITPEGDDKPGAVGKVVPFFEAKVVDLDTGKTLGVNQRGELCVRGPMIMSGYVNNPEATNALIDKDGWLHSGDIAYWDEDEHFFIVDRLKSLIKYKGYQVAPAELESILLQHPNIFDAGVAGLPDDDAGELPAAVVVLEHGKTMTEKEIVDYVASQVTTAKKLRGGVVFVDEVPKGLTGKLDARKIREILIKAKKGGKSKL
#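 Biochemical qHTS of compounds, final roughly 60 µM downward over six points, against 10 nM purified firefly luciferase using Km concentrations of substrates (10 uM D-luciferin, 10 uM ATP) in Tris acetate pH 7.5 buffer; luminescence output.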
# ELG1 DNA repair: ELG1-dependent DNA repair inhibition | HEK293T ELG1-luciferase reporter, luminescence, 16 h; DNA damage induced by 5-fluorouridine | Potency, µM (titrated, usually from 46.1 µM), for the others: at the highest dose activity change, negative = inhibition, actives largely listed as inhibitors | 330,000 compounds, 2.3% hits | AID 504467; note: % is set by controls: 0 for no effect and ±100 for the full control effect; nearly all actives have a fitted effect of over 55% in size
#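 Overnight (16 hr) co-exposure of 2,000 cells/well to 5-fluorouridine and compound at 37 °C preceded detection. Luciferase was quantified via ONE-Glo luminescence; loss of signal denotes inhibition.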
# Starred values were filed as active, the others as inactive; ? = inconclusive; . = no result shown; [ ] = another dose, or the depositor's remark. Rows were chosen to be rich in hits. Some 9.4% of all compounds tested hit in one or more screens of this group. Calls come from the whole dose curve; as a rule, active = well fitted curve in the direction sought with a large enough effect; inconclusive = small, poorly fitted or top-dose-only effect, or another doubt; inactive = no such curve, though single readings can be large; an effect the other way counts as inactive or inconclusive. Potency is the fitted concentration of half-maximal effect.
SMILES,Rab9 promoter act,ELG1 genotox,NPC1 promoter act,SMN2 splice up,FLuc modulator,ELG1 DNA repair
Cc1cc(N2CCOCC2)ccc1/C=C1\NC(=O)N(CC(=O)Nc2ccccc2C)C1=O,0.6%,19.9%,12.5%,?,?,?
CC(=O)Nc1ccccc1C(=O)C(=O)Nc1cccc(C(=O)NCc2ccccc2)c1,14.3%,-1.3%,-0.9%,-4.6%,3.5%,-9.7%
COc1cc(NC(=O)c2cc(S(=O)(=O)N3CCCCC3)ccc2N2CCOCC2)cc(OC)c1,-5.4%,2.0%,-0.4%,.,0.0%,?
COC(=O)c1cc(NC2(c3ccccc3)C(=O)c3ccccc3C2=O)cc(C(=O)OC)c1,.,.,.,.,5.1%,.
CCNC(=O)c1nn(-c2ccccc2C)nc1CO,.,.,.,-10.4%,-2.3%,.
Cc1occc1C(=O)N/N=C/c1ccccc1[N+](=O)[O-],3.98µM*,?,3.16µM*,.,9.53µM*,?
CC(C)(C)c1oc(C(=O)O)cc1CN1CCOCC1,-4.1%,-1.9%,-3.1%,.,-0.3%,0.6%
O=C(O)CCc1ccc(S(=O)(=O)Nc2ccccc2C(=O)NCCc2ccccc2)cc1,3.16µM*,?,2.24µM*,.,19µM*,?
O=C(CC1C(=O)NCCN1CC1CCCCC1)NCc1ccc(F)cc1F (centres undefined),2.82µM*,?,2.82µM*,.,?,?
COc1ccc(C(=O)NC(=S)Nc2ccc(N3CCOCC3)c(Cl)c2)cc1[N+](=O)[O-],-10.4%,-10.6%,-10.9%,.,-9.3%,13µM*
CCCCC/C=C\C[C@@H](O)/C=C/C=C/C=C/[C@@H](O)CCCC(=O)O,.,.,.,11.1%,.,.
O=C1N=C(N2CCN(Cc3ccccc3)CC2)S/C1=C/c1cccs1,27.4%,0.4%,19.8%,.,9.53µM*,0.0%
O=C(N/N=C/c1ccc([N+](=O)[O-])o1)c1ccc(NS(=O)(=O)c2cccs2)cc1,1.6%,-11.1%,-1.8%,.,?,20.6µM*
CCOC(=O)N1CCC(NC(=O)c2cnn(-c3cccc(F)c3)c2-n2cccc2)CC1,.,.,.,.,-6.9%,.
Cc1ccccc1OCCCCn1c(CCNC(=O)C(C)(C)C)nc2ccccc21,.,.,.,-24.7%,-8.2%,.
Cc1cccc(C(=O)O/N=C(\N)c2cccc([N+](=O)[O-])c2)c1,17.7%,?,?,15.9%,1.35µM*,?
NC(=O)c1cc[n+](CC2=C(C(=O)[O-])N3C(=O)[C@@H](NC(=O)Cc4cccs4)[C@@H]3SC2)cc1,.,.,.,-1.3%[20.6 µM],.,.
CCNC(=S)N1CCc2cc(OC)c(OC)cc2C1COc1ccc(F)cc1 (centres undefined),-2.2%,0.7%,9.8%,17.1%,0.3%,?
CCOC(=O)c1ccc(CC(=O)c2ccc(O)cc2O)o1,1.5%,-15.2%,-4.5%,-2.1%,4.7%,?
COc1cc(-c2nc3ccccc3s2)ccc1O,?,?,6.3%,?,8.49µM*,?
O=C(NC(=S)Nc1ccc(CN2CCOCC2)cc1)c1ccco1,?,?,20.4%,.,16.9µM*,?
CCc1ccc(OC(C)c2nc(-c3ccc(-n4cccc4)cc3)no2)cc1 (centres undefined),.,.,.,-5.3%,-5.8%,.
CCc1ccc(NC(=O)C(=O)c2ccccc2NC(C)=O)cc1,2.82µM*,?,1.58µM*,.,?,?
O=C(CN1C(=O)CCC1=O)Nc1nc(-c2ccc3ccccc3c2)cs1,?,14.2%,25.8%,27.5%,16.9µM*,?
CC(C)c1ccc(-c2nc3ccccc3s2)cc1,-37.0%,-8.6%,-17.6%,.,0.0757µM*,?
SMILES,Rab9 promoter act,ELG1 genotox,NPC1 promoter act,SMN2 splice up,FLuc modulator,ELG1 DNA repair
COc1ccc(-c2nc(C)c(CCNS(=O)(=O)c3cc(C)c(C)cc3C)s2)cc1,.,.,.,.,-12.0%,.
Cc1ccc(/C=N/NC(=O)c2ccco2)s1,3.16µM*,?,3.16µM*,?,15.1µM*,?
Cc1cc(C)cc(NC(=O)c2cc(Cl)sc2Cl)c1,-0.9%,-0.9%,2.3%,1.6%,?,2.1%
Cc1cc(C(=O)CSc2ccc(F)cc2)cc(C)c1O,17.2%,?,11.8%,.,19µM*,?
O=C(Oc1cc2oc(=O)cc(-c3ccccc3)c2cc1Cl)C1CCCCC1,-4.0%,-2.4%,0.6%,-34.0%,0.3%,16.4µM*
Cn1cc(Cl)cc(C(=O)Nc2ccccc2)c1=O,?,?,17.4%,.,?,?
Cc1cccc(Nc2nc(-c3ccc(F)cc3)cs2)n1,3.55µM*,?,3.55µM*,.,5.36µM*,?
CCn1c(C)nc2cc(-c3nnc(-c4c(-c5ccccc5)noc4C)o3)ccc21,-11.4%,-6.9%,-6.2%,.,-1.1%,20.6µM*
Cc1ccc(Nc2nc(N)nc(CN3CCN(c4ccccc4)CC3)n2)cc1Cl,-12.1%,-16.0%,-3.1%,13.5%,0.0%,?
CCn1c(=O)n(CC2CCC(C(=O)NC(C)C)CC2)c(=O)c2sccc21 (centres undefined),.,.,.,.,-1.5%,.
O=C(NCCCO)c1ccc2nc(-c3ccco3)c(-c3ccco3)nc2c1,1.6%,-5.7%,-0.4%,-16.9%,19µM*,-3.3%
COc1ccc(/C(N)=N/OC(=O)c2cccc([N+](=O)[O-])c2C)cc1OC,18.3%,13.9%,2.5%,-3.8%,?,?
Cc1cc(Nc2ccccc2F)n2nc(Cc3ccc(Cl)cc3)nc2n1,.,.,.,-2.4%,-7.6%,.
Cc1ccc(-c2nnc(N3CCN(C(=O)COc4ccccc4)CC3)c3ccccc23)cc1,-2.5%,-20.3%,-5.7%,-53.8%,-0.9%,20.6µM*
Cc1ccc(NC(=O)CSc2ncc3ccccn23)cc1C,23.9%,5.7%,19.7%,14.7%,?,?

# Screening data from PubChem BioAssay.
